Luciferase inh – inhibitors of firefly (Photinus pyralis) luciferase; Potency, µM (top dose mostly 115 µM), actives largely listed as inhibitors; P08659; 76,000 tested, 2.5% active; purified P. pyralis luciferase, luminescence, biochemical; further: nearly all actives have a fitted effect of over 65% in size
Target sequence (P08659 whole entry, looked up): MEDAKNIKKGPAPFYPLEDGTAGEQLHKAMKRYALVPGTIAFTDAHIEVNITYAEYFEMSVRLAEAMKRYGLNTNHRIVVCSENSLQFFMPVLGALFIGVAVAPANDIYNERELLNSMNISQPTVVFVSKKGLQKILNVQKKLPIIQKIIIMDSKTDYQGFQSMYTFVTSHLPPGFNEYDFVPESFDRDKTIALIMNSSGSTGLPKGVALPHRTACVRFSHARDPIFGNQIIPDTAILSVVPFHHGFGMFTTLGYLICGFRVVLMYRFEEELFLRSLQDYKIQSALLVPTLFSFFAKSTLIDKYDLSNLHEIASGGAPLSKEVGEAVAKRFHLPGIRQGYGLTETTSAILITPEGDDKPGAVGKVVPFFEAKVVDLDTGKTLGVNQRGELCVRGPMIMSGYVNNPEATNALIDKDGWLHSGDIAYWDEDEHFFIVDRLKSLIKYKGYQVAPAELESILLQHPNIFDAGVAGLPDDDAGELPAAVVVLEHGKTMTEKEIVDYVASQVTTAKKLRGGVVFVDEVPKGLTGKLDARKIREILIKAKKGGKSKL
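Biochemical qHTS: compound (6-point titration) added to 10uM D-luciferin plus 10uM ATP in Tris acetate pH 7.5 buffer with Mg, Tween-20 and BSA, then purified enzyme at 10nM; light output imaged.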
3T3 cytotox – cytotoxic compounds in NIH 3T3 cells; NIH 3T3 viability, CellTiter-Glo ATP luminescence, 48-72 h; Potency, µM (highest dose often 96.7 µM), actives largely listed as inhibitors; 94,000 tested, 4.3% active; AID 1345082; further: nearly all actives have a fitted effect of over 55% in size
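Viability of NIH 3T3 cells after 48 or 72 hr compound treatment at 37 °C was assessed by CellTiter-Glo, with luminescence imaged following a 10 min room-temperature step.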
SNCA expr inh – inhibitors of alpha-synuclein (SNCA) gene expression. Potency, µM (titrated, usually from 57.2 µM), actives largely listed as inhibitors. HEK-293 SNCA-luciferase knock-in, luminescence, 24 h. AID 1671194. 140,000 tested, 0.17% active; further: nearly all actives have a fitted effect of over 45% in size
hNpr1 antagonist – blocks ANP-stimulated signaling of human Npr1 receptor | P16066 | Potency, µM (top dose mostly 46.3 µM), hits mostly inhibitors | 76,000 tested, 1.6% active | HEK293 hNpr1 GloSensor cGMP, ANP-stimulated luminescence; calls by dose curve; further: nearly all actives have a fitted effect of over 60% in size
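HEK293 cells stably expressing human Npr1 and cGMP GloSensor pGS-40F, loaded 2 h with 2% GloSensor reagent, given compound 30 min at room temperature. Luminescence read before and 20 min after 0.1 nM hNppA.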
HEK293 tox – HEK 293 cell cytotoxicity; HEK 293 viability, ATP luminescence (CellTiter-Glo), 48-72 h; Potency, µM (series often up to 115 µM), usual class: inhibitors; 94,000 tested, 6.6% active; further: nearly all actives have a fitted effect of over 60% in size
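HEK 293 cells seeded at 250 cells/well were exposed to compound for 48 or 72 hr at 37 degree Celsius. Viability taken as ATP content by CellTiter-Glo luminescence.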
HEK293 viab – reduces viability of HEK-293 SNCA reporter cells. HEK-293-SNCA-luc viability, GF-AFC fluorescence, 24 h. Potency, µM (highest dose often 57.1 µM), actives largely listed as cytotoxic. 150,000 tested, 0.12% active. AID 1671193; further: nearly all actives have a fitted effect of over 30% in size
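Cytotoxicity counterscreen: after 24 h compound treatment of genome-edited SNCA-luciferase HEK-293 cells, live-cell protease substrate GF-AFC read by fluorescence after 30 min; activity scaled between DMSO (0%) and medium-only (-100%), curves Hill-fitted.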
Hits are given with their value; [ ] = dose if it differs, or a comment. In the library only some 7.2% were active in any assay of this set; here they are far more common. Unless noted, the call rests on the fitted dose curve; in most records, active means well fitted curve in the direction sought with a large enough effect; inconclusive means small, poorly fitted or top-dose-only effect, or another doubt; inactive means no such curve, though single readings can be large; an effect the other way counts as inactive or inconclusive.

`CCCN(C)c1nccnc1OC1CCN(C(=O)c2cccc(OC)c2OC)C1` (stereo unspecified) gave Luciferase inh 32µM, 3T3 cytotox inconclusive, SNCA expr inh inactive, hNpr1 antagonist inactive, HEK293 tox inconclusive and HEK293 viab inactive.
CCn1nccc1C(=O)N1CCC2(CC1)c1[nH]c3ccccc3c1CCN2C was read as Luciferase inh inactive, 3T3 cytotox inactive, SNCA expr inh inactive, hNpr1 antagonist inactive, HEK293 tox inconclusive and HEK293 viab inactive[12.5 µM].
Screening Cc1cccc(-c2nocc2CCC(=O)O)c1 returned Luciferase inh inconclusive, 3T3 cytotox inactive, SNCA expr inh inactive, hNpr1 antagonist inactive, HEK293 tox inactive and HEK293 viab inactive.
`COc1cccc(C(=O)NCCn2ccn3nc(-c4ccc(C)c(C)c4)cc3c2=O)c1` gave Luciferase inh inconclusive, 3T3 cytotox inactive, SNCA expr inh inactive, hNpr1 antagonist inactive, HEK293 tox inactive and HEK293 viab inactive.
`COC(=O)CNC(=O)C1CCCN1Cc1cccc(-c2ccc(C)c(Cl)c2)c1` (stereo unspecified) gave 3T3 cytotox inconclusive and HEK293 tox 39.8µM.
Screening Cc1ccc(Nc2ccnc(N3CCC(C(=O)NCc4ccc(F)cc4)CC3)n2)cc1 returned 3T3 cytotox inconclusive, SNCA expr inh inactive, HEK293 tox inconclusive and HEK293 viab inactive[12.5 µM].
For CN1CC(=O)N(c2ccc(Cl)cc2)Cc2c1ncnc2N1CCCCC1 the results were Luciferase inh inactive, 3T3 cytotox inactive, SNCA expr inh inactive, hNpr1 antagonist inactive, HEK293 tox inconclusive and HEK293 viab inactive.
For COc1ccc(CC(=O)NC2CCCN(Cc3ccc(-c4cc(C)cc(C)c4)cc3)C2)cc1 (stereo unspecified) the results were 3T3 cytotox 17.8µM, SNCA expr inh inactive, HEK293 tox 22.4µM and HEK293 viab inactive.
`Cc1cc(C)cc(OCCSc2nc3ccc(NC(=O)COc4ccccc4)cc3s2)c1` gave SNCA expr inh inactive and HEK293 viab inactive.
For Cn1ccc2cc(-c3ccc4c(n3)c(=O)ncn4CC3CC3)ccc21 the results were Luciferase inh 44.7µM, 3T3 cytotox inconclusive, SNCA expr inh inactive, hNpr1 antagonist inactive, HEK293 tox inactive and HEK293 viab inactive.
Screening CCn1nc(-c2ccc3c(c2)OCCO3)nc1N(C)C returned Luciferase inh 40µM, 3T3 cytotox inactive, SNCA expr inh inactive, hNpr1 antagonist inactive, HEK293 tox inactive and HEK293 viab inactive.
For O=C(Cc1ccc(F)cc1)NCCNC(=O)c1cccc(-c2ccc(C(F)(F)F)cc2)c1 the results were 3T3 cytotox inactive, SNCA expr inh inactive, HEK293 tox 28µM and HEK293 viab inactive.
Cn1nc(-c2ccncc2)cc1NC(=O)Cc1ccc(F)cc1 was read as 3T3 cytotox inconclusive, SNCA expr inh inactive, HEK293 tox inactive and HEK293 viab inactive.
Screening N#Cc1ccc(Nc2nc(-c3ccc(O)cc3O)cs2)cc1C(F)(F)F returned HEK293 viab 11.9µM.
For O=C(NC1CC1)c1nc(-c2cccc(C(F)(F)F)c2)c2ccccn12 the results were Luciferase inh inactive, 3T3 cytotox inconclusive, SNCA expr inh inactive, hNpr1 antagonist inactive, HEK293 tox inconclusive and HEK293 viab inactive.
Screening COc1ccc(CC(=O)N2CCc3c([nH]c4ccccc34)C2c2ccc(SC)cc2)cc1 (stereo unspecified) returned SNCA expr inh inactive and HEK293 viab inactive.

Screens as filed in PubChem BioAssay.
